The results in this text go back to PubChem BioAssay (NCI).

Compounds without any hit were thinned out: in the full panel of roughly 83,000, 20% have a hit.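 Method: cells in 96-well plates; compound added at one concentration; 48 h incubation; percent growth measured; values under 10 scored active.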 Values without a mark were called inactive. Active and inactive are the calls of the source.

Test systems include SK-MEL-2 melanoma; EKVX NSCLC; SN12C renal; UO-31 renal; TK-10 renal; ACHN renal; CAKI-1 renal; A498 renal; CCRF-CEM leukemia; MOLT-4 leukemia; SR leukemia; RPMI-8226 leukemia; OVCAR-8 ovarian; OVCAR-5 ovarian; OVCAR-4 ovarian; SK-OV-3 ovarian; IGROV1 ovarian; OVCAR-3 ovarian; HS 578T breast; NCI/ADR-RES ovarian.
Test in all cases: NCI-60 one-dose screen, 48 h (100 = growth as untreated, 0 = no growth, -100 = all killed)
Holding throughout (conditions): 10 µM unless noted

As to `CCOC(=O)c1sc2nc(-c3cccc(OC)c3)nc(N3CCOCC3)c2c1C`, the growth is 93.2% with SK-MEL-2 melanoma; 87.7% in the test on EKVX NSCLC; 87.5% with SN12C renal; 79.7% with UO-31 renal; 98.1% with TK-10 renal; 103% with ACHN renal. Further, the growth with CAKI-1 renal was 79.8%; in the test with A498 renal, 101%; in the test on CCRF-CEM leukemia, 98.4%; in the test on MOLT-4 leukemia it was 93.1%; in the test with SR leukemia it was 98.4%; in the test with RPMI-8226 leukemia, 87.8%. The growth in the test on OVCAR-8 ovarian is 102%; with OVCAR-5 ovarian, 96.6%; in the test with OVCAR-4 ovarian, 96.2%; in the test on SK-OV-3 ovarian it was 102%; in the test with IGROV1 ovarian, 87.3%; with OVCAR-3 ovarian, 108%. In addition, the growth is 104% with HS 578T breast and 90% in the test on NCI/ADR-RES ovarian.

On to `Cn1cc(C(=O)c2nc(-c3c[nH]c4ccc(F)cc34)no2)c2cc(F)ccc21`, for which the growth in the test on SK-MEL-2 melanoma is 98.1%; with EKVX NSCLC it was 89.8%; with SN12C renal it was 95.1%; in the test on UO-31 renal it was 69.5%; with TK-10 renal, 113%; with ACHN renal it was 96.1%. In addition, the growth was 82.5% in the test on CAKI-1 renal; 112% in the test on A498 renal; 91.7% in the test on CCRF-CEM leukemia; 95.2% in the test on MOLT-4 leukemia; 48.1% in the test with SR leukemia; 98.8% in the test on RPMI-8226 leukemia. In addition, the growth was 95.9% in the test with OVCAR-8 ovarian; 95.5% with OVCAR-5 ovarian; 97.5% in the test with OVCAR-4 ovarian; 83.6% in the test with SK-OV-3 ovarian; 66.8% in the test with IGROV1 ovarian; 97.4% in the test with OVCAR-3 ovarian. For the same compound, the growth is 91.3% in the test on HS 578T breast and 84% in the test on NCI/ADR-RES ovarian.

In the case of `c1ccc(CCNc2ncnc3[nH]ncc23)cc1`, the growth in the test with SK-MEL-2 melanoma is 127%; with EKVX NSCLC, 58.3%; with SN12C renal it was 92.7%; with UO-31 renal, 62.1%; in the test with TK-10 renal, 110%; in the test on ACHN renal, 89.2%. The growth is 90.4% with CAKI-1 renal; 104% with A498 renal; 95.1% with CCRF-CEM leukemia; 124% in the test with MOLT-4 leukemia; 107% in the test on SR leukemia; 67% in the test on RPMI-8226 leukemia. Further, the growth is 95% in the test with OVCAR-8 ovarian; 82.5% in the test with OVCAR-5 ovarian; 81.1% in the test on OVCAR-4 ovarian; 109% with SK-OV-3 ovarian; 83.5% in the test with IGROV1 ovarian; 108% with OVCAR-3 ovarian. In the test on HS 578T breast, the growth was 66.3%.

As to `CCOC(=O)c1sc2nc(-c3cccc(O)c3)nc(N3CCOCC3)c2c1C`, the growth in the test with SK-MEL-2 melanoma is 78.9%; in the test on EKVX NSCLC, 36.1%; in the test with SN12C renal, 50.7%; in the test on UO-31 renal it was 25.4%; in the test on TK-10 renal it was 79.1%; in the test with ACHN renal it was 58.3%. Further, the growth with CAKI-1 renal was 72.3%; with A498 renal, 97.8%; with CCRF-CEM leukemia, 42.2%; with MOLT-4 leukemia, 29.1%; in the test with SR leukemia it was 65%; in the test on RPMI-8226 leukemia it was 55.4%. The growth in the test with OVCAR-8 ovarian was 61.8%; in the test on OVCAR-5 ovarian it was 88.3%; with OVCAR-4 ovarian, 51.3%; with SK-OV-3 ovarian, 51.1%; in the test with IGROV1 ovarian, 16.9%; with OVCAR-3 ovarian, 60.5%. Further, the figures for the growth in the test on HS 578T breast and in the test on NCI/ADR-RES ovarian were 15.5% and 59.6%, respectively.

Turning to `Cc1cc(C)nc(SC2=C(Nc3cc(Cl)ccc3O)C(=O)N(Cc3ccccc3)C2=O)n1`, the growth was 97.6% [30 µM] in the test on SK-MEL-2 melanoma; 83.9% [30 µM] in the test on EKVX NSCLC; 91.6% [30 µM] with SN12C renal; 82.4% [30 µM] in the test with UO-31 renal; 23.8% [30 µM] with TK-10 renal; 88.7% [30 µM] in the test on ACHN renal. Further, the growth in the test on CAKI-1 renal was 99.7% [30 µM]; in the test on A498 renal, 75.5% [30 µM]; with CCRF-CEM leukemia it was 22.1% [30 µM]; in the test with MOLT-4 leukemia, 46.3% [30 µM]; in the test with SR leukemia it was 54% [30 µM]; with RPMI-8226 leukemia it was 36.5% [30 µM]. Also, the growth in the test with OVCAR-8 ovarian is 76.4% [30 µM]; in the test with OVCAR-5 ovarian, 123% [30 µM]; in the test on OVCAR-4 ovarian, 71.2% [30 µM]; in the test with SK-OV-3 ovarian, 103% [30 µM]; in the test on IGROV1 ovarian, 83.8% [30 µM]; in the test with OVCAR-3 ovarian, 88.3% [30 µM]. Besides, the growth with HS 578T breast was 82.7% [30 µM]; with NCI/ADR-RES ovarian, 74.6% [30 µM].

With `Cn1cc(C(=O)c2nc(-c3c[nH]c4ccccc34)no2)c2ccccc21`, the growth in the test on SK-MEL-2 melanoma was 65.3%; in the test with EKVX NSCLC, 50.5%; in the test with SN12C renal, 91.3%; with UO-31 renal, 61.6%; in the test on TK-10 renal, 68.2%; with ACHN renal, 86.4%. Further, the growth with CAKI-1 renal was 56.9%; in the test on A498 renal, 95.9%; in the test with CCRF-CEM leukemia, 86.7%; in the test on MOLT-4 leukemia, 72.5%; in the test with SR leukemia, 44.1%; with RPMI-8226 leukemia, 78.9%. The growth in the test with OVCAR-8 ovarian is 91.1%; in the test on OVCAR-5 ovarian it was 66%; with OVCAR-4 ovarian it was 57.3%; in the test on SK-OV-3 ovarian, 69.8%; with IGROV1 ovarian, 25.7%; with OVCAR-3 ovarian it was 12.8%. The growth in the test on HS 578T breast is 56.2%; in the test with NCI/ADR-RES ovarian it was 64.2%.

On to `COc1ccc(S(=O)(=O)N2CCCCC2)cc1NC(=O)c1[nH]c(C)c2c1CCCCC2=O`, for which the growth is 19.6% in the test on SK-MEL-2 melanoma; 33.9% in the test with EKVX NSCLC; 34.9% in the test on SN12C renal; 9.67% (active) with UO-31 renal; 1.34% (active) in the test on TK-10 renal; 19.8% with ACHN renal. Besides, the growth with CAKI-1 renal is 11.4%; in the test with A498 renal it was -19.2% (active); in the test with CCRF-CEM leukemia it was 42%; with MOLT-4 leukemia, 36.6%; in the test on SR leukemia, 34.3%; with RPMI-8226 leukemia, 10.1%. Moreover, the growth in the test with OVCAR-8 ovarian is 32.8%; with OVCAR-5 ovarian, 48.4%; with OVCAR-4 ovarian it was 42%; in the test with SK-OV-3 ovarian, 19.7%; with IGROV1 ovarian, 15.3%; with OVCAR-3 ovarian, 23.5%. Also, the values for the growth in the test on HS 578T breast and with NCI/ADR-RES ovarian were 15.4% and 28.3%, respectively.

For the compound `COc1ccc(C2CC(c3ccc(Cl)cc3)=NN2/C=C2\SC(=S)N(NC(=O)Cc3ccccc3Nc3c(Cl)cccc3Cl)C2=O)cc1` (centres undefined), the growth in the test with SK-MEL-2 melanoma is 80.5%; in the test on EKVX NSCLC, 62.2%; in the test on SN12C renal it was 48.5%; in the test on UO-31 renal it was -30.2% (active); with TK-10 renal, 52.9%; with ACHN renal it was -34.3% (active). Further, the growth in the test with CAKI-1 renal was 62.8%; in the test on A498 renal, 72%; in the test on CCRF-CEM leukemia it was 38.3%; with MOLT-4 leukemia, 13.5%; with SR leukemia, 16.8%; in the test with RPMI-8226 leukemia, 71.9%. Moreover, the growth in the test on OVCAR-8 ovarian is 23.3%; in the test with OVCAR-5 ovarian it was 86.3%; in the test on OVCAR-4 ovarian, 74.7%; with SK-OV-3 ovarian it was 77.9%; in the test with IGROV1 ovarian it was 38.9%; with OVCAR-3 ovarian, 84.4%. For the same compound, the growth in the test with HS 578T breast was 75.6%; in the test with NCI/ADR-RES ovarian, 82%.
